According to PubChem BioAssay (NCI):
This is part of a sample that, as a whole, favours compounds with a hit. Of some 83,000 tested, about 20% had one in any assay.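 For each line, cells grew in 96-well plates with the test compound present at a single concentration for 48 hours.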 Activity calls are given as the source filed them. How the source made its calls: active means growth percent below 10; inactive means the rest.

system: BT-549 breast; assay: NCI-60 one-dose screen, 48 h (100 = growth as untreated, 0 = no growth, -100 = all killed); settings: 10 µM

Row | Compound | growth
1 | CC(=O)NNc1ccc2nnc(-c3ccc(Br)cc3)n2n1 | 90.2% (inactive)
2 | O=C(Nc1ccc(I)cc1F)c1cc(-c2ccc(F)cc2F)ccc1O | -12.5% (active)
3 | CS(=O)(=O)Nc1ccc(-c2ccc3c(c2)ncn3-c2ccc(NC(=O)Nc3ccc(Br)cc3)cc2)cc1 | -36.5% (active)
4 | Cc1ccc(NCC(=O)Nn2c(COc3ccccc3)nc3ccccc3c2=O)cc1 | 97.6% (inactive)
5 | C=CC(=O)Nc1ccc(C(=O)/C=C/c2ccc(N(C)CCF)cc2)c(O)c1 | -65% (active)
6 | Cc1ccc(C(C)C)cc1NC(=O)c1ccccc1O | -2.14% (active)
7 | Nc1nc(Nc2ccccc2)nn1Cc1c(Cl)cccc1Cl | 23.6% (inactive)
8 | COc1ccc(-c2cc(-c3cc(C(=O)c4ccccc4)n4ccc(C)cc34)nc(N)c2C#N)cc1 | 22.4% (inactive)
9 | CC(=O)Oc1ccccc1C(=O)Oc1ccc(C(=O)/C=C/c2ccncc2)cc1 | 31% (inactive)
10 | CC1(C)CC[C@]23CC[C@]4(C)[C@H](CC[C@@H]5[C@@]6(C)CC[C@H](N)C(C)(C)[C@@H]6CC[C@]54C)[C@H]2[C@H]1OC3=O | -97.7% (active)
11 | COc1ccc(/C=C/C(=O)c2ccc(S(=O)(=O)NCCNc3nc(Nc4ccc(F)cc4)nc(N(C)C)n3)cc2)cc1 | 36.2% (inactive)
12 | O=C(c1ccc(Cl)cc1)C1[C@H](c2ccccc2Br)[C@@H](c2ccccc2)NC12C(=O)Nc1ccc(Br)cc12 (some centres undefined) | 54.8% (inactive)
13 | COc1cnc2c(c1)C(=O)c1c-2n(CCCNC(C)C)c(=O)c2cc(OC)c(OC)cc12 | 56.4% (inactive)
14 | CC(=O)Nc1ccc(-n2cnc3cc(-c4ccc(NS(C)(=O)=O)cc4)ccc32)cc1 | 75.4% (inactive)
15 | CC[C@@]1(O)C(=O)OCc2c1cc1n(c2=O)Cc2c-1nc1cc(F)c(C)c3c1c2[C@@H](N)CC3 | -10.7% (active)
16 | COc1ccc2c(c1)N=C(C(=O)O)/C2=C/c1sc(Nc2ccc(O)cc2)nc1O | 55.4% (inactive)
17 | COc1ccc(NC(=O)CSc2nnc(-c3ccc4nc(-c5ccc(Cl)cc5)[nH]c4c3)o2)cc1 | 29.9% (inactive)
18 | CC(=O)Nc1ccc(-c2cn(-c3cccc(C(=O)Nc4cc(CN5CCOCC5)cc(C(F)(F)F)c4)c3)nn2)cn1 | -82.1% (active)
19 | COc1ccc(-c2nc(Nc3ccccc3S(N)(=O)=O)c3ccccc3n2)cc1 | 85.8% (inactive)

Row | Compound | growth
20 | Cc1ccc(CSc2nc(-c3ccc(F)cc3)c(C#N)c(=O)[nH]2)cc1 | 84.2% (inactive)
21 | COc1cccc(COc2ccc(/C=C3\Oc4cc(O)ccc4C3=O)cc2)c1 | 15.3% (inactive)
22 | CC(=O)Nc1ccc(-n2cnc3cc(-c4ccc(O)cc4)ccc32)cc1F | 60.3% (inactive)
23 | CC1CC(c2ccc(N(C)C)cc2)=NN1c1nc(O)c(C2=c3cc(Br)ccc3=NC2=O)s1 (centres undefined) | 85% (inactive)
24 | CN1CCc2c(sc3ncnc(N/N=C/c4ccc5ccccc5c4)c23)C1 | 71.1% (inactive)
25 | O=C(Nc1ccc(Cl)c(C(F)(F)F)c1)c1cncc(C#Cc2cnc3ccc(N4CCOCC4)nn23)c1 | -14.9% (active)
26 | O=C(N=Nc1c(O)[nH]c2ccc(Br)cc12)c1ccc2nc(-c3ccccc3)[nH]c2c1 | -71% (active)
27 | COc1cc(/C=C/C(=O)c2ccc(F)cc2)ccc1Oc1nc(Nc2ccc(F)cc2)nc(N(C)C)n1 | 88.6% (inactive)
28 | O=C1Nc2ccc(Cl)cc2/C1=C/c1cccc(OCc2ccccn2)c1 | -7.83% (active)
29 | Cc1cc(C(F)(F)F)ccc1C(=O)Nc1sc2c(c1C#N)CCC(=O)C2 | -76.1% (active)
30 | COc1ccc(C(=O)NC(=S)N2CCN(c3ncnc4c3cnn4-c3ccccc3)CC2)cc1 | 88.2% (inactive)
31 | Cn1cc(/C=N/Nc2ccnc3cc(Cl)ccc23)c2ccccc21 | -64.6% (active)
32 | COc1ccc(N(C)c2cc(C#N)nc3ccccc23)cc1N | 94.1% (inactive)
33 | Cc1cc2nc3c4ccccc4n(CCO)c3nc2cc1C | 78.7% (inactive)
34 | CCCn1c(=O)c2[nH]c(-c3ccc(OCc4nc5ccc(F)cc5[nH]4)cc3)nc2n(CCC)c1=O | 6.64% (active)
35 | Cc1cc(=O)oc2cc(OCCCCOc3ccc(/C=C/C(=O)Nc4cccc(Cl)c4)cc3)ccc12 | 41% (inactive)
36 | CCOC(=O)c1sc(N/N=C(\C)c2ccc3c(c2)Nc2ccccc2S3)nc1C | 48.1% (inactive)
37 | Cc1nn(-c2ccccc2)c2ncn(CC(=O)N/N=C/c3c[nH]c4ccccc34)c(=O)c12 | 99.4% (inactive)

system: MDA-MB-435 melanoma; assay: as above; settings: 10 µM

Row | Compound | growth
38 | CC(=O)NNc1ccc2nnc(-c3ccc(Br)cc3)n2n1 | 94.6% (inactive)
39 | O=C(Nc1ccc(I)cc1F)c1cc(-c2ccc(F)cc2F)ccc1O | 0.752% (active)
40 | CS(=O)(=O)Nc1ccc(-c2ccc3c(c2)ncn3-c2ccc(NC(=O)Nc3ccc(Br)cc3)cc2)cc1 | -18% (active)
41 | Cc1ccc(NCC(=O)Nn2c(COc3ccccc3)nc3ccccc3c2=O)cc1 | 92.6% (inactive)
42 | C=CC(=O)Nc1ccc(C(=O)/C=C/c2ccc(N(C)CCF)cc2)c(O)c1 | -46.7% (active)
43 | Cc1ccc(C(C)C)cc1NC(=O)c1ccccc1O | 44.7% (inactive)
44 | Nc1nc(Nc2ccccc2)nn1Cc1c(Cl)cccc1Cl | 48.4% (inactive)
45 | COc1ccc(-c2cc(-c3cc(C(=O)c4ccccc4)n4ccc(C)cc34)nc(N)c2C#N)cc1 | 78.5% (inactive)
46 | CC(=O)Oc1ccccc1C(=O)Oc1ccc(C(=O)/C=C/c2ccncc2)cc1 | 23.2% (inactive)
47 | CC1(C)CC[C@]23CC[C@]4(C)[C@H](CC[C@@H]5[C@@]6(C)CC[C@H](N)C(C)(C)[C@@H]6CC[C@]54C)[C@H]2[C@H]1OC3=O | -96.2% (active)
48 | COc1ccc(/C=C/C(=O)c2ccc(S(=O)(=O)NCCNc3nc(Nc4ccc(F)cc4)nc(N(C)C)n3)cc2)cc1 | 25.1% (inactive)
49 | O=C(c1ccc(Cl)cc1)C1[C@H](c2ccccc2Br)[C@@H](c2ccccc2)NC12C(=O)Nc1ccc(Br)cc12 (some centres undefined) | -39.7% (active)
50 | COc1cnc2c(c1)C(=O)c1c-2n(CCCNC(C)C)c(=O)c2cc(OC)c(OC)cc12 | 44% (inactive)
51 | CC(=O)Nc1ccc(-n2cnc3cc(-c4ccc(NS(C)(=O)=O)cc4)ccc32)cc1 | 51.7% (inactive)
52 | CC[C@@]1(O)C(=O)OCc2c1cc1n(c2=O)Cc2c-1nc1cc(F)c(C)c3c1c2[C@@H](N)CC3 | -41.9% (active)
53 | COc1ccc2c(c1)N=C(C(=O)O)/C2=C/c1sc(Nc2ccc(O)cc2)nc1O | 8.85% (active)
54 | COc1ccc(NC(=O)CSc2nnc(-c3ccc4nc(-c5ccc(Cl)cc5)[nH]c4c3)o2)cc1 | -7.51% (active)
55 | CC(=O)Nc1ccc(-c2cn(-c3cccc(C(=O)Nc4cc(CN5CCOCC5)cc(C(F)(F)F)c4)c3)nn2)cn1 | -89.1% (active)
56 | COc1ccc(-c2nc(Nc3ccccc3S(N)(=O)=O)c3ccccc3n2)cc1 | 34.1% (inactive)

Row | Compound | growth
57 | Cc1ccc(CSc2nc(-c3ccc(F)cc3)c(C#N)c(=O)[nH]2)cc1 | 106% (inactive)
58 | COc1cccc(COc2ccc(/C=C3\Oc4cc(O)ccc4C3=O)cc2)c1 | 37.2% (inactive)
59 | CC(=O)Nc1ccc(-n2cnc3cc(-c4ccc(O)cc4)ccc32)cc1F | -25.7% (active)
60 | CC1CC(c2ccc(N(C)C)cc2)=NN1c1nc(O)c(C2=c3cc(Br)ccc3=NC2=O)s1 (centres undefined) | 102% (inactive)
61 | CN1CCc2c(sc3ncnc(N/N=C/c4ccc5ccccc5c4)c23)C1 | 72.5% (inactive)
62 | O=C(Nc1ccc(Cl)c(C(F)(F)F)c1)c1cncc(C#Cc2cnc3ccc(N4CCOCC4)nn23)c1 | 19.3% (inactive)
63 | O=C(N=Nc1c(O)[nH]c2ccc(Br)cc12)c1ccc2nc(-c3ccccc3)[nH]c2c1 | -88.9% (active)
64 | COc1cc(/C=C/C(=O)c2ccc(F)cc2)ccc1Oc1nc(Nc2ccc(F)cc2)nc(N(C)C)n1 | 68.5% (inactive)
65 | O=C1Nc2ccc(Cl)cc2/C1=C/c1cccc(OCc2ccccn2)c1 | -39.2% (active)
66 | Cc1cc(C(F)(F)F)ccc1C(=O)Nc1sc2c(c1C#N)CCC(=O)C2 | -48.1% (active)
67 | COc1ccc(C(=O)NC(=S)N2CCN(c3ncnc4c3cnn4-c3ccccc3)CC2)cc1 | 84.8% (inactive)
68 | Cn1cc(/C=N/Nc2ccnc3cc(Cl)ccc23)c2ccccc21 | -83.5% (active)
69 | COc1ccc(N(C)c2cc(C#N)nc3ccccc23)cc1N | -22.4% (active)
70 | Cc1cc2nc3c4ccccc4n(CCO)c3nc2cc1C | 94.6% (inactive)
71 | CCCn1c(=O)c2[nH]c(-c3ccc(OCc4nc5ccc(F)cc5[nH]4)cc3)nc2n(CCC)c1=O | 47.8% (inactive)
72 | Cc1cc(=O)oc2cc(OCCCCOc3ccc(/C=C/C(=O)Nc4cccc(Cl)c4)cc3)ccc12 | 64.2% (inactive)
73 | CCOC(=O)c1sc(N/N=C(\C)c2ccc3c(c2)Nc2ccccc2S3)nc1C | 34.5% (inactive)
74 | Cc1nn(-c2ccccc2)c2ncn(CC(=O)N/N=C/c3c[nH]c4ccccc34)c(=O)c12 | 94.9% (inactive)
